Screen size: about 5,500 compounds; about 2,000 (36%) were called active. Another 18% or so got no clear call; they are omitted. Cut-off read from the data, not from the text of the source: active = normalized growth mostly below about 0.91 (no sharp cut-off); inconclusive = no clear call, values can overlap the other calls; inactive = mostly above about 0.92. The list shows a part of the results.
Assay: chemical genetic growth profiling, strain panel (AID 1159580);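 note: tested at 20 µM; growth read once vehicle control cultures reached saturation at 30 °C; 1 = growth at the plate median or of vehicle wells; lower values mean less growth of the strain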
Conditions: S. cerevisiae deletion strains, growth OD
[1] = locus YAR019C, strain CDC15, stronger effect = lower value
[2] = locus YBL105C, strain PKC1, stronger effect = lower value
[3] = locus YBR135W, strain CKS1, stronger effect = lower value
[4] = locus YBR136W, strain MEC1, stronger effect = lower value
[5] = locus YBR160W, strain CDC28, stronger effect = lower value
[6] = locus YDL017W, strain CDC7, stronger effect = lower value
[7] = locus YDL028C, strain MPS1, stronger effect = lower value
[8] = locus YDL101C, strain DUN1, stronger effect = lower value
[9] = locus YDL108W, strain KIN28, stronger effect = lower value
[10] = locus YDL132W, strain cdc53, stronger effect = lower value
[11] = locus YDL214C, strain PRR2, stronger effect = lower value
[12] = locus YDR052C, strain DBF4, stronger effect = lower value
[13] = locus YDR054C, strain cdc34, stronger effect = lower value
[14] = locus YDR226W, strain ADK1, stronger effect = lower value
[15] = locus YDR477W, strain SNF1, stronger effect = lower value
[16] = locus YER123W, strain YCK3, stronger effect = lower value
[17] = locus YER133W, strain GLC7, stronger effect = lower value
[18] = locus YFL009W, strain cdc4, stronger effect = lower value
[19] = locus YFL029C, strain CAK1, stronger effect = lower value
[20] = locus YFR003C, strain YPI1, stronger effect = lower value
[21] = locus YFR019W, strain FAB1, stronger effect = lower value
[22] = locus YFR028C, strain CDC14, stronger effect = lower value
[23] = locus YGR040W, strain KSS1, stronger effect = lower value
[24] = locus YGR052W, strain FMP48, stronger effect = lower value
[25] = locus YGR092W, strain DBF2, stronger effect = lower value
[26] = locus YHR030C, strain SLT2, stronger effect = lower value
[27] = locus YHR079C, strain IRE1, stronger effect = lower value
[28] = locus YHR082C, strain KSP1, stronger effect = lower value
[29] = locus YHR205W, strain SCH9, stronger effect = lower value
[30] = locus YIL147C, strain SLN1, stronger effect = lower value
[31] = locus YJL095W, strain BCK1, stronger effect = lower value
[32] = locus YJL128C, strain PBS2, stronger effect = lower value
[33] = locus YJL157C, strain FAR1, stronger effect = lower value
[34] = locus YJR016C, strain ILV3, stronger effect = lower value
[35] = locus YJR066W, strain TOR1 (second series), stronger effect = lower value
[36] = locus YJR066W, strain TOR1, stronger effect = lower value
[37] = locus YKL048C, strain ELM1, stronger effect = lower value
[38] = locus YKL067W, strain YNK1, stronger effect = lower value
[39] = locus YKL101W, strain HSL1, stronger effect = lower value
[40] = locus YKL193C, strain SDS22, stronger effect = lower value
[41] = locus YKL203C, strain TOR2, stronger effect = lower value
[42] = locus YLR113W, strain HOG1, stronger effect = lower value
[43] = locus YLR133W, strain CKI1, stronger effect = lower value
[44] = locus YLR403W, strain SFP1, stronger effect = lower value
[45] = locus YML070W, strain DAK1, stronger effect = lower value
[46] = locus YMR001C, strain CDC5, stronger effect = lower value
[47] = locus YMR205C, strain PFK2 (second series), stronger effect = lower value
[48] = locus YMR277W, strain FCP1, stronger effect = lower value
[49] = locus YNL006W, strain LST8, stronger effect = lower value
[50] = locus YNL020C, strain ARK1, stronger effect = lower value
[51] = locus YNL161W, strain CBK1, stronger effect = lower value
[52] = locus YNL183C, strain NPR1, stronger effect = lower value
[53] = locus YNL207W, strain RIO2, stronger effect = lower value
[54] = locus YNL222W, strain SSU72, stronger effect = lower value
[55] = locus YNL307C, strain MCK1 (second series), stronger effect = lower value
[56] = locus YOL078W, strain AVO1, stronger effect = lower value
[57] = locus YOL136C, strain PFK27, stronger effect = lower value
[58] = locus YOR061W, strain CKA2, stronger effect = lower value
[59] = locus YOR119C, strain RIO1, stronger effect = lower value
[60] = locus YOR231W, strain MKK1, stronger effect = lower value
[61] = locus YOR329C, strain SCD5, stronger effect = lower value
[62] = locus YPL031C, strain PHO85, stronger effect = lower value
[63] = locus YPL153C, strain RAD53, stronger effect = lower value
[64] = locus YPL204W, strain HRR25, stronger effect = lower value
[65] = locus YPL209C, strain IPL1, stronger effect = lower value
[66] = locus YPL256C, strain CLN2, stronger effect = lower value
[67] = locus YPR025C, strain CCL1, stronger effect = lower value
[68] = locus YPR106W, strain ISR1, stronger effect = lower value
[69] = locus YPR111W, strain DBF20, stronger effect = lower value
[70] = strain NNK1, stronger effect = lower value
[71] = strain TSCII, stronger effect = lower value

Measured: normalized growth

COC(=O)c1sccc1S(=O)(=O)Nc1cc(C(F)(F)F)cc(C(F)(F)F)c1
inactive: [1] 0.973 | [2] 0.967 | [3] 0.974 | [4] 0.974 | [5] 0.962 | [6] 0.973 | [7] 0.979 | [8] 0.957 | [9] 0.97 | [10] 0.967 | [11] 0.962 | [12] 0.969 | [13] 0.98 | [14] 0.971 | [15] 0.985 | [16] 0.936 | [17] 0.981 | [18] 0.965 | [19] 0.965 | [20] 0.974 | [21] 0.955 | [22] 0.962 | [23] 0.971 | [24] 1.03 | [25] 0.977 | [26] 1.07 | [27] 1.02 | [28] 1.06 | [29] 0.947 | [30] 0.978 | [31] 1.01 | [32] 0.9 | [33] 0.963 | [34] 0.97 | [35] 0.942 | [36] 1.07 | [37] 0.95 | [38] 0.956 | [39] 0.958 | [40] 0.969 | [41] 1.04 | [42] 0.902 | [43] 0.962 | [44] 0.966 | [45] 0.935 | [46] 0.972 | [47] 0.946 | [48] 0.971 | [49] 0.985 | [50] 0.956 | [51] 0.967 | [52] 0.997 | [53] 0.97 | [54] 0.961 | [55] 0.943 | [56] 0.971 | [57] 0.938 | [58] 0.955 | [59] 1.05 | [60] 0.934 | [61] 0.972 | [62] 0.987 | [63] 0.973 | [64] 0.97 | [65] 0.965 | [66] 0.967 | [67] 0.969 | [68] 0.955 | [69] 0.938 | [70] 0.974 | [71] 0.972

O=S(=O)(Nc1cc(C(F)(F)F)cc(C(F)(F)F)c1)c1ccc(Cl)s1
inactive: [1] 0.927 | [2] 0.921 | [3] 0.93 | [4] 0.922 | [5] 0.923 | [6] 0.925 | [7] 0.928 | [8] 0.942 | [9] 0.939 | [10] 0.925 | [11] 0.818 | [13] 0.926 | [14] 0.914 | [15] 0.808 | [16] 0.622 | [17] 0.83 | [18] 0.92 | [19] 0.928 | [20] 0.927 | [22] 0.927 | [23] 0.835 | [24] 0.619 | [29] 0.808 | [30] 0.927 | [31] 0.605 | [32] 0.906 | [33] 0.802 | [34] 0.921 | [35] 0.856 | [36] 0.668 | [38] 0.841 | [40] 0.933 | [41] 0.786 | [43] 0.772 | [44] 0.837 | [45] 0.718 | [46] 0.93 | [47] 0.852 | [48] 0.931 | [49] 0.941 | [50] 0.726 | [51] 0.927 | [52] 0.568 | [53] 0.914 | [54] 0.934 | [55] 0.645 | [56] 0.923 | [58] 0.836 | [59] 0.838 | [61] 0.927 | [62] 0.706 | [65] 0.927 | [67] 0.929 | [68] 0.934 | [69] 0.923 | [70] 0.919 | [71] 0.917
active: [12] 0.891 | [21] 0.772 | [25] 0.369 | [26] 0.246 | [27] 0.51 | [28] 0.48 | [37] 0.701 | [39] 0.685 | [42] 0.55 | [57] 0.67 | [60] 0.558 | [63] 0.617 | [64] 0.628 | [66] 0.475

From PubChem BioAssay AID1159580 (chemical genetic matrix, 2015)
